Experimental data as given in the supplement of paper PMC12494721.
Structures can show the parent of a compound that is named as a salt.

What was measured:
Conditions in all cases: incubation time: 27 h, anaerobic, 37 °C;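 for the amine columns active = adjusted P below 0.05 in both replicates with a change the same way and a mean fold change under 0.8 or over 1.25; inactive = the rest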
[1] = test system: Clostridium sporogenes DSM 1664; experiment: growth (OD595) fold change vs plate DMSO controls (fold change (ratio)); higher = more growth
Summary of the method: (§1)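 Growth is the fold change relative to the median of plate DMSO controls. Readings came from anaerobic mGAM cultures in 96-well plates grown for 27 h at 37 °C and read at 595 nm. They were blank-subtracted, corrected for compound background with 20 µM compound solutions in water, and converted to OD with a calibration factor of 5. Values are means of 2 biological replicates, and fold changes above 1.5 were set to NA.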

Escherichia coli IAI1 [2] = experiment: as above
Summary of the method: as §1

[3] = test system: Klebsiella aerogenes DSM 30053; experiment: as above
Summary of the method: as §1

[4] = test system: Ruminococcus gnavus DSM 108212; experiment: as above
Summary of the method: as §1

[5] = test system: Klebsiella aerogenes DSM 30053; experiment: fold change of Histamine concentration vs plate DMSO controls (fold change (ratio)); higher = more amine produced, active = hit call of the paper (significant change in both replicates, either direction)
Summary of the method: (§2)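 Using LC–triple-quadrupole MS with dynamic MRM, amines were quantified against external calibration curves and corrected for drift within each batch. Samples were whole anaerobic mGAM cultures of four gut strains, grown 27 h at 37 °C from OD 0.1 before 1:1 dilution, extracted with cold acetonitrile/methanol containing 0.1% formic acid and centrifuged. Compounds were present at 20 µM final (sweeteners at 50 µM final). The numbers are fold changes versus plate DMSO controls, each the mean of 2 biological replicates.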

[6] = test system: Clostridium sporogenes DSM 1664; experiment: fold change of Tryptamine concentration vs plate DMSO controls (fold change (ratio)); higher = more amine produced, active = hit call of the paper (significant change in both replicates, either direction)
Summary of the method: as §2

[7] = test system: Ruminococcus gnavus DSM 108212; experiment: as above
Summary of the method: as §2

Escherichia coli IAI1 [8] = experiment: fold change of Putrescine concentration vs plate DMSO controls (fold change (ratio)); higher = more amine produced, active = hit call of the paper (significant change in both replicates, either direction)
Summary of the method: as §2

[9] = test system: Klebsiella aerogenes DSM 30053; experiment: as above
Summary of the method: as §2

Escherichia coli IAI1 [10] = experiment: fold change of Cadaverine concentration vs plate DMSO controls (fold change (ratio)); higher = more amine produced, active = hit call of the paper (significant change in both replicates, either direction)
Summary of the method: as §2

[11] = test system: Klebsiella aerogenes DSM 30053; experiment: as above
Summary of the method: as §2

[12] = test system: Ruminococcus gnavus DSM 108212; experiment: fold change of 2-Phenylethylamine concentration vs plate DMSO controls (fold change (ratio)); higher = more amine produced, active = hit call of the paper (significant change in both replicates, either direction)
Summary of the method: as §2

SMILES	growth [1]	growth (Escherichia coli IAI1 [2])	growth [3]	growth [4]	fold change of Histamine concentration [5]	fold change of Tryptamine concentration [6]	fold change of Tryptamine concentration [7]	fold change of Putrescine concentration (Escherichia coli IAI1 [8])	fold change of Putrescine concentration [9]	fold change of Cadaverine concentration (Escherichia coli IAI1 [10])	fold change of Cadaverine concentration [11]	fold change of 2-Phenylethylamine concentration [12]
CC(C)NCC(O)c1ccc(O)c(O)c1 (single isomer, unassigned; (+)) [(+) Isoproterenol-(+)-bitartrate salt] (20 µM)	1.02	1.06	0.995	1.06	1.03 (inactive)	1.01 (inactive)	0.989 (inactive)	0.979 (inactive)	0.997 (inactive)	0.976 (inactive)	0.974 (inactive)	0.984 (inactive)
C=CCOc1ccc(CC(=O)O)cc1Cl [Alclofenac] (20 µM)	0.943	1.06	0.98	1	0.998 (inactive)	1.05 (inactive)	1.05 (inactive)	1.02 (inactive)	0.974 (inactive)	0.97 (inactive)	0.991 (inactive)	1.09 (inactive)
COc1ccc2cc([C@H](C)C(=O)O)ccc2c1 [(S)-Naproxen] (20 µM)	1.04	1.1	1.02	1.08	1.04 (inactive)	0.983 (inactive)	0.969 (inactive)	1.06 (inactive)	0.977 (inactive)	1 (inactive)	0.988 (inactive)	0.899 (inactive)
COC(=O)C1=C(C)NC(C)=C(C(=O)OC(C)C)C1c1cccc2nonc12 (centres undefined) [Isradipine] (20 µM)	0.941	1.06	0.997	1.22	1.09 (inactive)	0.944 (inactive)	1.03 (inactive)	1.04 (inactive)	1.01 (inactive)	0.991 (inactive)	1 (inactive)	1.01 (inactive)
CO[C@H]1/C=C/O[C@@]2(C)Oc3c(C)c(O)c4c(O)c(c(/C=N/N5CCN(C)CC5)c(O)c4c3C2=O)NC(=O)/C(C)=C\C=C\[C@H](C)[C@H](O)[C@@H](C)[C@@H](O)[C@@H](C)[C@H](OC(C)=O)[C@@H]1C [Rifampicin] (20 µM)	0.000637	0.224	0.627	0.187	0.732 (inactive)	0.0227 (active)	0.145 (active)	0.718 (active)	0.768 (inactive)	1.14 (inactive)	1.06 (inactive)	0.131 (active)
Cc1cccc(CN2CCN(C(c3ccccc3)c3ccc(Cl)cc3)CC2)c1 (centres undefined) [Meclozine dihydrochloride] (20 µM)	0.897	0.963	1.01	0.705	0.964 (inactive)	1.04 (inactive)	0.826 (inactive)	1 (inactive)	0.989 (inactive)	0.971 (inactive)	1.01 (inactive)	0.93 (inactive)
CN[C@@H]1[C@H](O[C@H]2[C@H](O[C@H]3[C@H](O)[C@@H](O)[C@H](NC(=N)N)[C@@H](O)[C@@H]3NC(=N)N)O[C@@H](C)[C@]2(O)CO)O[C@@H](CO)[C@H](O)[C@H]1O [Dihydrostreptomycin sulfate] (20 µM)	1.08	0.98	0.92	0.933	0.704 (inactive)	1.25 (inactive)	0.984 (inactive)	0.958 (inactive)	0.922 (inactive)	1.01 (inactive)	0.993 (inactive)	0.991 (inactive)
COC(=O)[C@H](Cc1ccccc1)NC(=O)[C@H](CC(=O)O)NCCC(C)(C)C [Neotame] (50 µM)	1.05	1	1.04	1.07	0.99 (inactive)	1.05 (inactive)	1.01 (inactive)	1.01 (inactive)	1.01 (inactive)	0.933 (inactive)	1.02 (inactive)	1.02 (inactive)
Cn1cc(C(=O)Nc2ccccc2-c2cc(F)c(F)c(F)c2)c(C(F)F)n1 (20 µM)	1.04	0.97	0.98	0.98	1.02 (inactive)	1.03 (inactive)	0.986 (inactive)	1.02 (inactive)	1.02 (inactive)	1.01 (inactive)	0.989 (inactive)	0.966 (inactive)
O=c1[nH]cnc2c1ncn2[C@H]1CC[C@@H](CO)O1 [Didanosine] (20 µM)	1.07	1.03	1.03	1.08	0.958 (inactive)	0.992 (inactive)	1.15 (inactive)	1.14 (inactive)	1.08 (inactive)	1.69 (active)	1.03 (inactive)	1.16 (inactive)
COc1cc(C(=O)OCCCN2CCCN(CCCOC(=O)c3cc(OC)c(OC)c(OC)c3)CC2)cc(OC)c1OC [Dilazep dihydrochloride] (20 µM)	1.06	1.07	0.99	0.894	0.938 (inactive)	1.08 (inactive)	1.09 (inactive)	1.01 (inactive)	0.937 (inactive)	0.968 (inactive)	1.01 (inactive)	1.12 (inactive)
Nc1nc(N)nc(-c2cc(Cl)ccc2Cl)n1 [Irsogladine maleate] (20 µM)	1.07	1.02	0.961	1.02	0.989 (inactive)	0.978 (inactive)	0.959 (inactive)	1.04 (inactive)	0.998 (inactive)	1.06 (inactive)	0.997 (inactive)	0.921 (inactive)
